{"source": "the supplement of paper PMC9942566", "note": "± gives the standard deviation of the averaged measurements.", "data": [{"tested_on": "Serratia marcescens K904 PosmB-luxCDABE reporter (pMQ747)", "assay": "PosmB-lux reporter fold induction (RLU/OD600 relative to no-compound control), highest over Biolog concentrations; higher = stronger Rcs reporter activation", "details": "wild type K904; 4 h", "experimental": "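Serratia marcescens K904 (wild type) or its isogenic ΔrcsB mutant, carrying the Rcs-dependent PosmB-luxCDABE reporter plasmid pMQ747, was grown in LB at OD600 0.1 in Biolog Phenotype MicroArray plates PM11-20 for 4 h at 30-32°C. Each compound is present at 3-4 proprietary concentrations (not stated); per the Fig. S1 legend the value given is the highest fold over those wells. Three independent trials.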", "values": [{"smiles": "CN(C)c1ccc(C(=C2C=CC(=[N+](C)C)C=C2)c2ccc(N(C)C)cc2)cc1", "note": "[crystal violet] (Biolog plate: PM20, well positions: E1-4)", "PosmB-lux reporter fold induction": "0.912 ± 0.13"}, {"smiles": "Cc1cc(O)cc(C)c1Cl", "note": "[chloroxylenol] (Biolog plate: PM16, well positions: H5-8)", "PosmB-lux reporter fold induction": "2.08 ± 0.6"}, {"smiles": "CO[C@H]1/C=C/O[C@@]2(C)Oc3c(C)c(O)c4c(O)c(cc(O)c4c3C2=O)NC(=O)/C(C)=C\\C=C\\[C@H](C)[C@H](O)[C@@H](C)[C@@H](O)[C@@H](C)[C@H](OC(C)=O)[C@@H]1C", "note": "[rifamycin SV] (Biolog plate: PM16, well positions: E9-12)", "PosmB-lux reporter fold induction": "4.24 ± 0.58"}, {"smiles": "Cc1ncc([N+](=O)[O-])n1CC(O)CCl", "note": "(stereo not given) [ornidazole] (Biolog plate: PM20, well positions: C9-12)", "PosmB-lux reporter fold induction": "1.61 ± 0.055"}, {"smiles": "CO[C@H]1C[C@H](O[C@H]2[C@H](C)[C@@H](O[C@@H]3O[C@H](C)C[C@H](N(C)C)[C@H]3OC(C)=O)[C@@H](C)C[C@@]3(CO3)C(=O)[C@H](C)[C@@H](OC(C)=O)[C@@H](C)[C@@H](C)OC(=O)[C@@H]2C)O[C@@H](C)[C@@H]1OC(C)=O", "note": "[troleandomycin] (Biolog plate: PM20, well positions: H9-12)", "PosmB-lux reporter fold induction": "1.36 ± 0.24"}, {"smiles": "CN(C)CCCN1c2ccccc2Sc2ccc(Cl)cc21", "note": "[chlorpromazine] (Biolog plate: PM17, well positions: D9-12)", "PosmB-lux reporter fold induction": "2 ± 0.77"}, {"smiles": "CC(C)c1nc2nc(N)nc(N)c2nc1C(C)C", "note": "[2,4-Diamino-6,7-diisopropyl-pteridine] (Biolog plate: PM12, well positions: E1-4)", "PosmB-lux reporter fold induction": "2.38 ± 0.48"}, {"smiles": "[Cl][Fe]([Cl])[Cl]", "note": "[ferric chloride] (Biolog plate: PM16, well positions: G5-8)", "PosmB-lux reporter fold induction": "0.898 ± 0.3"}, {"smiles": "CN(C)CCC=C1c2ccccc2CCc2ccccc21", "note": "[amitriptyline] (Biolog plate: PM20, well positions: A2-4)", "PosmB-lux reporter fold induction": "1.19 ± 0.11"}, {"smiles": "Cc1cc(NS(=O)(=O)c2ccc(N)cc2)no1", "note": "[Sulfa-methoxazole] (Biolog plate: PM12, well positions: G5-8)", "PosmB-lux reporter fold induction": "2.26 ± 0.52"}, {"smiles": "[Cl][Cu][Cl]", "note": "[Cupric chloride] (Biolog plate: PM13, well positions: H1-4)", "PosmB-lux reporter fold induction": "1.13 ± 0.12"}, {"smiles": "NC[C@H]1O[C@H](O[C@H]2[C@H](O)[C@@H](O[C@H]3O[C@H](CO)[C@@H](O)[C@H](N)[C@H]3O)[C@H](N)C[C@@H]2N)[C@H](N)C[C@@H]1O", "note": "[Tobramycin] (Biolog plate: PM12, well positions: F1-4)", "PosmB-lux reporter fold induction": "1.6 ± 0.2"}, {"smiles": "O=C(O)c1cn(C2CC2)c2cc(N3CCNCC3)c(F)cc2c1=O", "note": "[ciprofloxacin] (Biolog plate: PM20, well positions: D5-8)", "PosmB-lux reporter fold induction": "1.63 ± 0.41"}, {"smiles": "C1COCCOCCOCCOCCOCCO1", "note": "[18-crown-6 ether] (Biolog plate: PM20, well positions: D9-12)", "PosmB-lux reporter fold induction": "2.22 ± 0.31"}, {"smiles": "N[C@@H]1CONC1=O", "note": "[D-Cycloserine] (Biolog plate: PM15, well positions: B1-4)", "PosmB-lux reporter fold induction": "1.37 ± 0.23"}, {"smiles": "CN[C@@H]1[C@@H](O[C@H]2O[C@H](CO)[C@@H](N)[C@H](O)[C@H]2O)OC2C[C@@H](N)[C@@H](O[C@H]3[C@H](O)[C@@H](O)[C@H](N)C[C@@H]3N)OC2[C@@H]1O", "note": "(stereo not given in full) [apramycin] (Biolog plate: PM20, well positions: A5-8)", "PosmB-lux reporter fold induction": "1.85 ± 0.71"}, {"smiles": "Oc1c(Cl)cc(Cl)c(Cl)c1Cc1c(O)c(Cl)cc(Cl)c1Cl", "note": "[hexa-chlorophene] (Biolog plate: PM20, well positions: E9-12)", "PosmB-lux reporter fold induction": "1.62 ± 0.6"}, {"smiles": "COc1ccc(CO)cc1OC", "note": "[3,4-Dimethoxy-benzyl alcohol] (Biolog plate: PM15, well positions: F1-4)", "PosmB-lux reporter fold induction": "2.75 ± 1.1"}, {"smiles": "Nc1ccn(C2OC(CO)C(O)C2O)c(=O)n1", "note": "[Cytosine-1-beta-D-arabino-furanoside] (Biolog plate: PM13, well positions: E1-4)", "PosmB-lux reporter fold induction": "1.5 ± 0.15"}, {"smiles": "O=c1ccc2ccc(O)cc2o1", "note": "[umbelliferone] (Biolog plate: PM19, well positions: C5-8)", "PosmB-lux reporter fold induction": "1.07 ± 0.18"}, {"smiles": "CC(=O)O[C@H]1C[C@@]2(C)[C@@H](C[C@@H](O)[C@H]3[C@@]4(C)CC[C@@H](O)[C@@H](C)[C@@H]4CC[C@@]32C)/C1=C(\\CCC=C(C)C)C(=O)O", "note": "[Fusidic acid] (Biolog plate: PM15, well positions: C5-8)", "PosmB-lux reporter fold induction": "1.01 ± 0.48"}, {"smiles": "C/C=C/C=C/C(=O)O", "note": "[sorbic acid] (Biolog plate: PM16, well positions: H9-12)", "PosmB-lux reporter fold induction": "2.12 ± 0.59"}, {"smiles": "NCC(=O)O", "note": "[Glycine] (Biolog plate: PM13, well positions: F5-8)", "PosmB-lux reporter fold induction": "1.52 ± 0.2"}, {"smiles": "O=C(O)/C=C/c1ccccc1", "note": "[cinnamic acid] (Biolog plate: PM19, well positions: C9-12)", "PosmB-lux reporter fold induction": "9.92 ± 5.1"}, {"smiles": "CC1COc2c(N3CCN(C)CC3)c(F)cc3c(=O)c(C(=O)O)cn1c23", "note": "(stereo not given) [Ofloxacin] (Biolog plate: PM11, well positions: H9-12)", "PosmB-lux reporter fold induction": "1.25 ± 0.35"}, {"smiles": "O=c1c(O)c(-c2cc(O)c(O)c(O)c2)oc2cc(O)cc(O)c12", "note": "[myricetin] (Biolog plate: PM18, well positions: G9-12)", "PosmB-lux reporter fold induction": "1.05 ± 0.13"}, {"smiles": "CCC[C@@H]1C[C@@H](C(=O)N[C@@H]([C@H]2O[C@H](SC)[C@H](O)[C@@H](O)[C@H]2O)[C@@H](C)O)N(C)C1", "note": "[Lincomycin] (Biolog plate: PM11, well positions: A9-12)", "PosmB-lux reporter fold induction": "1.16 ± 0.14"}, {"smiles": "O=c1[nH]c(=O)n([C@H]2C[C@H](O)[C@@H](CO)O2)cc1C(F)(F)F", "note": "[trifluorothymidine] (Biolog plate: PM18, well positions: B1-4)", "PosmB-lux reporter fold induction": "1.81 ± 0.69"}, {"smiles": "CCCCC(CC)CNC(=N)NC(=N)NCCCCCCNC(=N)NC(=N)NCC(CC)CCCC", "note": "(stereo not given) [Alexidine] (Biolog plate: PM15, well positions: E1-4)", "PosmB-lux reporter fold induction": "2.48 ± 0.99"}, {"smiles": "CCN1CCN(C(=O)N[C@@H](C(=O)N[C@@H]2C(=O)N3[C@@H]2SC(C)(C)[C@@H]3C(=O)O)c2ccccc2)C(=O)C1=O", "note": "[Piperacillin] (Biolog plate: PM14, well positions: F5-8)", "PosmB-lux reporter fold induction": "3.19 ± 1.8"}, {"smiles": "CN(C)[C@@H]1C(O)=C(C(N)=O)C(=O)[C@@]2(O)C(O)=C3C(=O)c4c(O)ccc(Cl)c4[C@@H](O)[C@H]3C[C@@H]12", "note": "[Demeclocycline] (Biolog plate: PM11, well positions: D5-8)", "PosmB-lux reporter fold induction": "1.53 ± 0.45"}, {"smiles": "Oc1c(Cl)cc(Cl)c2cccnc12", "note": "[5,7-Dichloro-8-hydroxyquinoline] (Biolog plate: PM15, well positions: C1-4)", "PosmB-lux reporter fold induction": "2.24 ± 0.92"}, {"smiles": "[Na+].[Na+].[O]=[W](=[O])([O-])[O-]", "note": "[sodium tungstate] (Biolog plate: PM17, well positions: E9-12)", "PosmB-lux reporter fold induction": "1.69 ± 0.46"}, {"smiles": "CNC(C)C1CCC(N)C(OC2C(N)CC(N)C(OC3OCC(C)(O)C(NC)C3O)C2O)O1", "note": "(stereo not given) [Gentamicin] (Biolog plate: PM11, well positions: G5-8)", "PosmB-lux reporter fold induction": "1.41 ± 0.081"}, {"smiles": "O=c1ccc2ccccc2o1", "note": "[coumarin] (Biolog plate: PM19, well positions: A9-12)", "PosmB-lux reporter fold induction": "1.03 ± 0.14"}, {"smiles": "[Na+].[O]=[V](=[O])[O-]", "note": "[Sodium metavanadate] (Biolog plate: PM14, well positions: F9-12)", "PosmB-lux reporter fold induction": "3.94 ± 1.2"}, {"smiles": "COc1ccc(C[C@H](N)C(=O)N[C@H]2[C@@H](O)[C@H](n3cnc4c(N(C)C)ncnc43)O[C@@H]2CO)cc1", "note": "[Puromycin] (Biolog plate: PM15, well positions: F9-12)", "PosmB-lux reporter fold induction": "1.9 ± 0.2"}, {"smiles": "CN[C@@H]1[C@H](O[C@H]2[C@H](O[C@H]3[C@H](O)[C@@H](O)[C@H](NC(=N)N)[C@@H](O)[C@@H]3NC(=N)N)O[C@@H](C)[C@]2(O)CO)O[C@@H](CO)[C@H](O)[C@H]1O", "note": "[dihydro-streptomycin] (Biolog plate: PM19, well positions: G5-8)", "PosmB-lux reporter fold induction": "1.47 ± 0.16"}, {"smiles": "Nc1ccc2cc3ccc(N)cc3nc2c1", "note": "[proflavine] (Biolog plate: PM20, well positions: D1-4)", "PosmB-lux reporter fold induction": "1.15 ± 0.24"}, {"smiles": "C[C@H]1c2cccc(O)c2C(=O)C2=C(O)[C@]3(O)C(=O)C(C(N)=O)=C(O)[C@@H](N(C)C)[C@@H]3[C@@H](O)[C@@H]21", "note": "[Doxycycline] (Biolog plate: PM13, well positions: C5-8)", "PosmB-lux reporter fold induction": "1.48 ± 0.11"}]}]}
